{
  "source": "PubChem BioAssay (Tox21)",
  "key": {"[1]": {"molecular_target": "Thyrotropin-releasing hormone receptor (Homo sapiens) (UniProt P34981)", "sequence (P34981 whole entry, looked up)": "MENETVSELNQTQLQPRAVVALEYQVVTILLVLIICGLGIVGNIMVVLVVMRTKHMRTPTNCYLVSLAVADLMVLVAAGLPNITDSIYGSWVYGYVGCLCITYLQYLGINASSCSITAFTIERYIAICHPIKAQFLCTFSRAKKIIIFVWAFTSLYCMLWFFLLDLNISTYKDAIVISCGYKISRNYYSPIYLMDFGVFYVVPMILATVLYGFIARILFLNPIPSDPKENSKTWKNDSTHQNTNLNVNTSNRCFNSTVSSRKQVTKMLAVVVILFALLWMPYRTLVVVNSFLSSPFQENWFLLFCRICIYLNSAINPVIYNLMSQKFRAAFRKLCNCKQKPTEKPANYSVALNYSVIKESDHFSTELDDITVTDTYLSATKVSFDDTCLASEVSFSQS", "experiment": "qHTS assay to identify small molecule agonists of the thyrotropin-releasing hormone receptor (TRHR) signaling pathway (AID 1346891; calls by dose curve; further: series mostly up to about 58 µM)", "in_short": "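Agonist-mode calcium mobilisation screen: TRHR-transfected HEK293 cells cultured overnight (18 h), dye-loaded for 2 h at 37 °C, exposed to compounds, and monitored by fluorescence for 3 min.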"}, "[2]": {"experiment": "Caspase-3/7 induction in HepG2 cells by small molecules, qHTS assay (AID 1346978); further: nearly all actives have a fitted effect of over 15% in size", "in_short": "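Caspase-3/7 induction was measured by Caspase-Glo 3/7 luminescence (30 min, room temperature) after a 17 hr compound exposure of wild-type HepG2 cells seeded at 2,000 per well and pre-incubated 5 hr.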"}, "[3]": {"experiment": "Caspase-3/7 induction in CHO-K1 cells by small molecules, qHTS cell viability counter screen (AID 1346979); further: nearly all actives have a fitted effect of over 35% in size; further: potency means the concentration at half of the fitted maximal effect", "in_short": "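In the same wells as the caspase read, viability of compound-treated wild-type CHO-K1 cells was assessed using CellTiter-Fluor, added after 16hr at 37C and measured by fluorescence following 1hr further incubation.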"}, "[4]": {"experiment": "Caspase-3/7 induction in CHO-K1 cells by small molecules, qHTS assay (AID 1346980); further: nearly all actives have a fitted effect of over 15% in size", "in_short": "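Luminescent Caspase-Glo 3/7 read (30min, room temperature) quantified apoptosis induction. Cells were wild-type CHO-K1, treated with compound for 17hr at 37 C and 5% CO2.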"}, "[5]": {"experiment": "Caspase-3/7 induction in HepG2 cells by small molecules, qHTS cell viability counter screen (AID 1346981); further: series mostly up to about 92 µM; nearly all actives have a fitted effect of over 30% in size", "in_short": "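In this quantitative HTS counter screen, compounds delivered in DMSO were left on unmodified HepG2 cells for 16 hr at 37 C. Viability was then determined fluorometrically with CellTiter-Fluor, in parallel with caspase-3/7 induction in the same wells.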"}, "[6]": {"molecular_target": "Voltage-gated inwardly rectifying potassium channel KCNH2 (Homo sapiens) (UniProt Q12809)", "sequence (Q12809 whole entry, looked up)": "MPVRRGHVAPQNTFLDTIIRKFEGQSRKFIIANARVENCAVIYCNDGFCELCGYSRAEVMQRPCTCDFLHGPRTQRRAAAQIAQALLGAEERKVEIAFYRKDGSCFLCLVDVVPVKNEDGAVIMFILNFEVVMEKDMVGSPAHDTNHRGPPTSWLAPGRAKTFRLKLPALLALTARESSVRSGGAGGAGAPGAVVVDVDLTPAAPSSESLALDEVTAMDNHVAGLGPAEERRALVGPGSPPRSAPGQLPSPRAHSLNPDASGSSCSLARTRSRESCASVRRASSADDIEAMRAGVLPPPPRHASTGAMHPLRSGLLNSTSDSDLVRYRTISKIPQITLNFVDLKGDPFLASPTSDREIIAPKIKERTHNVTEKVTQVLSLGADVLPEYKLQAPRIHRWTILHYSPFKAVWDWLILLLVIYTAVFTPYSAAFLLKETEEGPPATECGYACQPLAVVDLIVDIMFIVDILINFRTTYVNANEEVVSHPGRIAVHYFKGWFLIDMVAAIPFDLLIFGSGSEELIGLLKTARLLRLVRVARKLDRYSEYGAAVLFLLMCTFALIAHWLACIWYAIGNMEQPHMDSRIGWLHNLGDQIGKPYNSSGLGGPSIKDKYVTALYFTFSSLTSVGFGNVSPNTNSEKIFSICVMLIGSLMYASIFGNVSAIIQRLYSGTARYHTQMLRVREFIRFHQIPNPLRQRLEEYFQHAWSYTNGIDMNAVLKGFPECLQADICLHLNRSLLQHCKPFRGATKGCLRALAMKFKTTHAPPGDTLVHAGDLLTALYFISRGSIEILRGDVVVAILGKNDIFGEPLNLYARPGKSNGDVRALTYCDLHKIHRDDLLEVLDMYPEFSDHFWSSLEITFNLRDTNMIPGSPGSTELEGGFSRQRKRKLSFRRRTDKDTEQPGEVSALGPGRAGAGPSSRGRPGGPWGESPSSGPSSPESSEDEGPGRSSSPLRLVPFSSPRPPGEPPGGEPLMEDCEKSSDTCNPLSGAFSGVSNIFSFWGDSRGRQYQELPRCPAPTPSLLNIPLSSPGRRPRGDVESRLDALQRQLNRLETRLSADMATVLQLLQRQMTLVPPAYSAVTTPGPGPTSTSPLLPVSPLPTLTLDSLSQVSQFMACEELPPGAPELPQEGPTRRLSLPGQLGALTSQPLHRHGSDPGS", "experiment": "Human Ether-a-go-go-Related Gene (hERG) channel small molecule antagonists: fluorescence cell-based qHTS assay (AID 1671200);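 further: hERG-expressing U2OS cells given a thallium stimulus after FluxOR II dye loading; series mostly up to about 77 µM; nearly all actives have a fitted effect of over 50% in size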", "in_short": "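Quantitative HTS in hERG-U2OS cells: thallium entry through the channel reports activity, read as continuous 480/540 nm fluorescence over 2 min after stimulus addition.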"}, "[7]": {"experiment": "Human pregnane X receptor (PXR) small molecule agonists, qHTS cell viability counter screen (AID 1346977); further: nearly all actives have a fitted effect of over 50% in size", "in_short": "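Measures live-cell protease fluorescence (CellTiter-Fluor) in PXR-Luc HepG2 cells treated 24hr with compounds at 37C. Cells had 5hr to attach before pin transfer of DMSO solutions.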"}, "[8]": {"molecular_target": "Nuclear receptor subfamily 1 group I member 2 (Homo sapiens) (UniProt O75469)", "sequence (O75469 whole entry, looked up)": "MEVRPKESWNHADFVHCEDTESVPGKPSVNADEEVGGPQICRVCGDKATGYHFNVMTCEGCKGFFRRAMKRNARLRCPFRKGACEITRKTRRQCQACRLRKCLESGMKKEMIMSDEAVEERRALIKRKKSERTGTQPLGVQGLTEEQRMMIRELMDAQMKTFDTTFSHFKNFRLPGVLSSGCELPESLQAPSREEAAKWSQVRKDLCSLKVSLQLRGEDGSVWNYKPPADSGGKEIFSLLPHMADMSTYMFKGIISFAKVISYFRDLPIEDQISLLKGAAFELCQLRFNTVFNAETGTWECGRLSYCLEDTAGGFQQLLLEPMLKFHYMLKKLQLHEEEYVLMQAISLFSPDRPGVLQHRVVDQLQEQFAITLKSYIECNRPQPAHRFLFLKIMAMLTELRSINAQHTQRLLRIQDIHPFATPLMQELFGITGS", "experiment": "Human pregnane X receptor (PXR) small molecule agonists, qHTS assay (AID 1346982); further: nearly all actives have a fitted effect of over 35% in size; further: potency means the concentration at half of the fitted maximal effect", "in_short": "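Reporter HepG2 cells expressing PXR-Luc are cultured in charcoal-stripped FBS (5%), treated with compounds for 24 hr at 37 C, and assayed by ONE-Glo luminescence after 30 min at room temperature.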"}, "[9]": {"molecular_target": "Cytochrome P450 2D6 (Homo sapiens) (UniProt P10635)", "sequence (P10635 whole entry, looked up)": "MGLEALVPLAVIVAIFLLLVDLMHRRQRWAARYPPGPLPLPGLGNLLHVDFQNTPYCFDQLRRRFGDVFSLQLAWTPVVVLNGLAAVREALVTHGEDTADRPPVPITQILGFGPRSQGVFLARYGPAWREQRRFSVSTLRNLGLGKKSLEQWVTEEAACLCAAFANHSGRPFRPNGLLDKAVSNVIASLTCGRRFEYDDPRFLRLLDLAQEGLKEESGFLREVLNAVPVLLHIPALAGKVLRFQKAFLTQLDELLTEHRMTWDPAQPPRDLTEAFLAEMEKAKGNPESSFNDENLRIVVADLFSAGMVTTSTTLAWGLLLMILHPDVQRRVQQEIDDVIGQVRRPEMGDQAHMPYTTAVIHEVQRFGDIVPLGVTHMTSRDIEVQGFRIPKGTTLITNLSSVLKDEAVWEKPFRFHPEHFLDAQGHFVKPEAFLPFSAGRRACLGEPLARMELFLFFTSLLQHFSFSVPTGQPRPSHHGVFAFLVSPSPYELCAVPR", "experiment": "Cytochrome P450 Family 2 Subfamily D Member 6 (CYP2D6) small molecule antagonists: luciferase reporter qHTS assay (AID 1671196); further: series mostly up to about 120 µM; nearly all actives have a fitted effect of over 50% in size", "in_short": "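Test chemicals meet CYP2D6 plus proluciferin substrate (10 min, RT); NADPH regenerating solution then drives turnover for 1 h. Detection reagent halts the reaction; luminescence measured after 20 min.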"}, "[10]": {"molecular_target": "Cytochrome P450 2C19 (Homo sapiens) (UniProt P33261)", "sequence (P33261 whole entry, looked up)": "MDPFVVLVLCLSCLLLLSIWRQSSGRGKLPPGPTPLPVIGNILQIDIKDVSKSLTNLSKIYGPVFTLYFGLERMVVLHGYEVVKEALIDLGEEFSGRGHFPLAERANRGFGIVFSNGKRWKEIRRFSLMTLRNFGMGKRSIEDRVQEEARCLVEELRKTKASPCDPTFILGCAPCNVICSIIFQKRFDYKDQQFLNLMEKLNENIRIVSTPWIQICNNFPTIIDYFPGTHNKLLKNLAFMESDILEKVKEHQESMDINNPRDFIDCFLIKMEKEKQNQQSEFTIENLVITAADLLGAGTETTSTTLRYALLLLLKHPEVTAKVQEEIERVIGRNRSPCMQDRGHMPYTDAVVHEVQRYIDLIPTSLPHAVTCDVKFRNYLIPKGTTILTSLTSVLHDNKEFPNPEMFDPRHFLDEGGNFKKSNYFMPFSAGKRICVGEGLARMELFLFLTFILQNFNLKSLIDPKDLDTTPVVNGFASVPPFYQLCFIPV", "experiment": "Cytochrome P450 Family 2 Subfamily C Member 19 (CYP2C19) small molecule antagonists: luciferase reporter qHTS assay (AID 1671197); further: series mostly up to about 120 µM; nearly all actives have a fitted effect of over 65% in size", "in_short": "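CYP2C19 P450-Glo, 1536-well qHTS. Cpd + enzyme/proluciferin substrate 10 min RT; + NADPH regen, 37C 1 h; stop with luciferin detection reagent, 20 min RT, luminescence (RLU). Pos ctrl ketoconazole.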"}, "[11]": {"molecular_target": "Cytochrome P450 2C9 (Homo sapiens) (UniProt P11712)", "sequence (P11712 whole entry, looked up)": "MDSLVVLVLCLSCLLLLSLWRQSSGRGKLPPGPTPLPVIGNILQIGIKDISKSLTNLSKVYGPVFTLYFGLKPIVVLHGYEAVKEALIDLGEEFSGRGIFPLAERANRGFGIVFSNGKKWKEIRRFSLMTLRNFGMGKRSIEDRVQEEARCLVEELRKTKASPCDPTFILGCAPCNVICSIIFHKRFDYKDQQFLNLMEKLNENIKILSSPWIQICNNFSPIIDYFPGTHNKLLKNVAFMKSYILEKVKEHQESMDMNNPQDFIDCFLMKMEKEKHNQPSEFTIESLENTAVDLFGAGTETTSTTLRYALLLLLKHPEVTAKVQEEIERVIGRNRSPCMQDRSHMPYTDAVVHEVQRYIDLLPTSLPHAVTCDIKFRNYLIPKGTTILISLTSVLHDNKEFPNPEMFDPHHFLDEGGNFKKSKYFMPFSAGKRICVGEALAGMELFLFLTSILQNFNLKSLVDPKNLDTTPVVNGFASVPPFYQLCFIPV", "experiment": "Cytochrome P450 Family 2 Subfamily C Member 9 (CYP2C9) small molecule antagonists: luciferase reporter qHTS assay (AID 1671198); further: nearly all actives have a fitted effect of over 50% in size; further: potency means the concentration at half of the fitted maximal effect", "in_short": "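Enzyme-substrate mix preincubated with compound 10 min at room temperature; reaction started with NADPH regeneration solution, 1 h 37C. Luminescent luciferin product read after 20 min detection reagent.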"}, "[12]": {"molecular_target": "Cytochrome P450 1A2 (Homo sapiens) (UniProt P05177)", "sequence (P05177 whole entry, looked up)": "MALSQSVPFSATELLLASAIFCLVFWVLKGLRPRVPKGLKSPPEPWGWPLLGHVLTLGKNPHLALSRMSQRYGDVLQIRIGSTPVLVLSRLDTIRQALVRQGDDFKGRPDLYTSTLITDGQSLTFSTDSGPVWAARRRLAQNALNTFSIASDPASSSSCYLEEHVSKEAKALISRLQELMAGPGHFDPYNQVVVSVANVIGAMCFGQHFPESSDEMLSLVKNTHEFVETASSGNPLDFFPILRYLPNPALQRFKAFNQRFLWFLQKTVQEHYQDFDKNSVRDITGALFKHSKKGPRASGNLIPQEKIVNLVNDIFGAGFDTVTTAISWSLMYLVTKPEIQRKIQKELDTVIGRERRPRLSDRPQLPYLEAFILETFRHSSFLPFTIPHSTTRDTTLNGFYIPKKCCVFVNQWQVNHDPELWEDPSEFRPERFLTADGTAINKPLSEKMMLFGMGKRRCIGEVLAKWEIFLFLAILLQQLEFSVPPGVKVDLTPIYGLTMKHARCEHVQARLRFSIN", "experiment": "Cytochrome P450 Family 1 Subfamily A Member 2 (CYP1A2) small molecule antagonists: luciferase reporter qHTS assay (AID 1671199)", "in_short": "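Steps: enzyme-substrate mix dispensed; test compounds and furafylline control pinned in; 10 min room temperature; NADPH regeneration solution added, 1 h; reaction stopped with luciferin detection reagent; luminescence read after 20 min.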"}, "[13]": {"molecular_target": "Cytochrome P450 3A4 (Homo sapiens) (UniProt P08684)", "sequence (P08684 whole entry, looked up)": "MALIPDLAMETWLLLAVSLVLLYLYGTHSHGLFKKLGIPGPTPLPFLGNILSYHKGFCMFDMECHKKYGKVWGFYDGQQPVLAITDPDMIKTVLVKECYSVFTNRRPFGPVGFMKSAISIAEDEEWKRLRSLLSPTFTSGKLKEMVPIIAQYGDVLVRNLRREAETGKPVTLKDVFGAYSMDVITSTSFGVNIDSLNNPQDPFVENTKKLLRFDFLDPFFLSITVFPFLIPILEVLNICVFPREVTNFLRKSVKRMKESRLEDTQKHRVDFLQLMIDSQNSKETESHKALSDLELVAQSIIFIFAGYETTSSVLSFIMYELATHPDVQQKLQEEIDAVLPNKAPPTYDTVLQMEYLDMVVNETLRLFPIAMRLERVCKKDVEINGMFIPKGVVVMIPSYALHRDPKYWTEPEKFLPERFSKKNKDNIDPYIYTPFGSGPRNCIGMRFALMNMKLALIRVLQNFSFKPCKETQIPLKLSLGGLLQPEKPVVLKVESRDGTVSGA", "experiment": "Cytochrome P450 Family 3 Subfamily A Member 4 (CYP3A4) small molecule antagonists: luciferase reporter qHTS assay (AID 1671201)", "in_short": "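Inhibition of CYP3A4 is measured as loss of light: the enzyme converts a proluciferin substrate to luciferin, detected luminescently. Reaction ran 1 h at room temperature with NADPH regeneration after a 10 min compound preincubation.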"}, "[14]": {"molecular_target": "Nuclear receptor subfamily 1 group I member 2 (Homo sapiens) (UniProt O75469)", "experiment": "Human pregnane X receptor (PXR) activation by small molecules, qHTS assay (AID 1346985); further: nearly all actives have a fitted effect of over 40% in size", "in_short": "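DPX-2 cells (HepG2 co-transfected with a PXR response element and a CYP3A4-promoter luciferase construct) were seeded at 2,000 per well, rested 5 hr at 37C, then exposed to DMSO-dissolved compounds for 24 hr. Activation was read as luciferase luminescence.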"}},
  "note": "Several values for one entry are separate records, joined by “and”; a condition that tells them apart may be missing. Identical values can stand only once. Results filed as inconclusive are left out. Where a call stands in place of a potency, no number is given. The source holds several records for some structures; these can differ, active in one and inactive in another. Activity calls are given as the source filed them. Unless noted, the call rests on the fitted dose curve; in most records, active means well fitted curve in the direction sought with a large enough effect in the repeat runs; inconclusive means weak or mixed curves; inactive means no such curve, though single readings can be large; an effect the other way counts as inactive or inconclusive.",
  "data": [
    {"smiles": "Cc1ccc(O)cc1", "values": [
      {"measurement": "outcome", "setting": "[1]", "result": "inactive"},
      {"measurement": "Potency", "setting": "[2]", "result": "inactive"},
      {"measurement": "Potency", "setting": "[3]", "result": "inactive"},
      {"measurement": "outcome", "setting": "[4]", "result": "inactive"},
      {"measurement": "Potency", "setting": "[5]", "result": "inactive"},
      {"measurement": "outcome", "setting": "[6]", "result": "inactive"}
    ]},
    {"smiles": "Nc1ccc(S(=O)(=O)Nc2nccs2)cc1", "values": [
      {"measurement": "Potency", "setting": "[7]", "result": "inactive"},
      {"measurement": "Potency", "setting": "[2]", "result": "inactive"},
      {"measurement": "Potency", "setting": "[3]", "result": "inactive"},
      {"measurement": "outcome", "setting": "[4]", "result": "inactive"},
      {"measurement": "Potency", "setting": "[5]", "result": "inactive"},
      {"measurement": "Potency", "setting": "[8]", "result": "inactive"},
      {"measurement": "Potency", "setting": "[9]", "result": "inactive"},
      {"measurement": "Potency", "setting": "[10]", "result": "inactive"},
      {"measurement": "Potency", "setting": "[11]", "result": "inactive"},
      {"measurement": "Potency", "setting": "[12]", "result": "inactive"},
      {"measurement": "outcome", "setting": "[6]", "result": "inactive"},
      {"measurement": "Potency", "setting": "[13]", "result": "inactive"}
    ]},
    {"smiles": "O=C1NC(=O)c2ccccc21", "values": [
      {"measurement": "Potency", "setting": "[7]", "result": "inactive"},
      {"measurement": "Potency", "setting": "[2]", "result": "inactive"},
      {"measurement": "Potency", "setting": "[3]", "result": "inactive"},
      {"measurement": "outcome", "setting": "[4]", "result": "inactive"},
      {"measurement": "Potency", "setting": "[5]", "result": "inactive"},
      {"measurement": "Potency", "setting": "[8]", "result": "inactive and 31.4 µM (active)"},
      {"measurement": "Potency", "setting": "[9]", "result": "inactive"},
      {"measurement": "Potency", "setting": "[10]", "result": "inactive"},
      {"measurement": "Potency", "setting": "[11]", "result": "inactive"},
      {"measurement": "Potency", "setting": "[12]", "result": "inactive"},
      {"measurement": "outcome", "setting": "[6]", "result": "inactive"},
      {"measurement": "Potency", "setting": "[13]", "result": "inactive"}
    ]},
    {"smiles": "NC(N)=NC(=O)c1nc(Cl)c(N)nc1N", "values": [
      {"measurement": "outcome", "setting": "[1]", "result": "inactive"},
      {"measurement": "Potency", "setting": "[2]", "result": "inactive"},
      {"measurement": "Potency", "setting": "[3]", "result": "inactive"},
      {"measurement": "outcome", "setting": "[4]", "result": "inactive"},
      {"measurement": "Potency", "setting": "[5]", "result": "inactive"},
      {"measurement": "Potency", "setting": "[8]", "result": "69 µM (active) and 50.4 µM (active) and inactive"},
      {"measurement": "Potency", "setting": "[9]", "result": "inactive"},
      {"measurement": "Potency", "setting": "[11]", "result": "inactive"},
      {"measurement": "Potency", "setting": "[12]", "result": "inactive"},
      {"measurement": "outcome", "setting": "[6]", "result": "inactive"},
      {"measurement": "Potency", "setting": "[13]", "result": "inactive"}
    ]},
    {"smiles": "O=C(c1ccccc1)c1ccccc1", "values": [
      {"measurement": "Potency", "setting": "[7]", "result": "inactive"},
      {"measurement": "Potency", "setting": "[2]", "result": "inactive"},
      {"measurement": "Potency", "setting": "[3]", "result": "inactive"},
      {"measurement": "outcome", "setting": "[4]", "result": "inactive"},
      {"measurement": "Potency", "setting": "[5]", "result": "inactive"}
    ]},
    {"smiles": "N=C(N)c1ccc(OCCCCCOc2ccc(C(=N)N)cc2)cc1", "values": [
      {"measurement": "outcome", "setting": "[1]", "result": "inactive"},
      {"measurement": "Potency", "setting": "[7]", "result": "inactive"},
      {"measurement": "Potency", "setting": "[2]", "result": "inactive"},
      {"measurement": "Potency", "setting": "[3]", "result": "54.2 µM (active) and inactive"},
      {"measurement": "outcome", "setting": "[4]", "result": "inactive"},
      {"measurement": "Potency", "setting": "[5]", "result": "inactive"},
      {"measurement": "Potency", "setting": "[8]", "result": "68.2 µM (active) and 32.8 µM (active) and inactive"},
      {"measurement": "Potency", "setting": "[10]", "result": "inactive"},
      {"measurement": "Potency", "setting": "[12]", "result": "inactive"}
    ]},
    {"smiles": "O=C(O)c1cccc([N+](=O)[O-])c1", "values": [
      {"measurement": "outcome", "setting": "[1]", "result": "inactive"},
      {"measurement": "Potency", "setting": "[7]", "result": "inactive"},
      {"measurement": "Potency", "setting": "[2]", "result": "inactive"},
      {"measurement": "Potency", "setting": "[3]", "result": "inactive"},
      {"measurement": "outcome", "setting": "[4]", "result": "inactive"},
      {"measurement": "Potency", "setting": "[5]", "result": "inactive"},
      {"measurement": "Potency", "setting": "[9]", "result": "inactive"},
      {"measurement": "Potency", "setting": "[11]", "result": "inactive"},
      {"measurement": "Potency", "setting": "[12]", "result": "inactive"},
      {"measurement": "outcome", "setting": "[6]", "result": "inactive"},
      {"measurement": "Potency", "setting": "[13]", "result": "inactive"}
    ]},
    {"smiles": "C[C@]12C=CC(=O)C=C1CC[C@@H]1[C@@H]2[C@@H](O)C[C@@]2(C)[C@H]1CC[C@]2(O)C(=O)CO", "values": [
      {"measurement": "Potency", "setting": "[7]", "result": "inactive"},
      {"measurement": "Potency", "setting": "[2]", "result": "inactive"},
      {"measurement": "Potency", "setting": "[3]", "result": "inactive"},
      {"measurement": "outcome", "setting": "[4]", "result": "inactive"},
      {"measurement": "Potency", "setting": "[5]", "result": "inactive"},
      {"measurement": "Potency", "setting": "[8]", "result": "inactive"},
      {"measurement": "Potency", "setting": "[14]", "result": "inactive"},
      {"measurement": "Potency", "setting": "[9]", "result": "inactive"},
      {"measurement": "Potency", "setting": "[11]", "result": "62.4 µM (active) and inactive"},
      {"measurement": "Potency", "setting": "[12]", "result": "inactive"},
      {"measurement": "outcome", "setting": "[6]", "result": "inactive"},
      {"measurement": "Potency", "setting": "[13]", "result": "inactive"}
    ]}
  ]
}
